Active and inactive are the calls of the source. Calls come from the whole dose curve; as a rule, active = well fitted curve in the direction sought with a large enough effect; inactive = no such curve, though single readings can be large or run the other way.

Alpha-galactosidase A (Homo sapiens), sequence (P06280 whole entry, looked up): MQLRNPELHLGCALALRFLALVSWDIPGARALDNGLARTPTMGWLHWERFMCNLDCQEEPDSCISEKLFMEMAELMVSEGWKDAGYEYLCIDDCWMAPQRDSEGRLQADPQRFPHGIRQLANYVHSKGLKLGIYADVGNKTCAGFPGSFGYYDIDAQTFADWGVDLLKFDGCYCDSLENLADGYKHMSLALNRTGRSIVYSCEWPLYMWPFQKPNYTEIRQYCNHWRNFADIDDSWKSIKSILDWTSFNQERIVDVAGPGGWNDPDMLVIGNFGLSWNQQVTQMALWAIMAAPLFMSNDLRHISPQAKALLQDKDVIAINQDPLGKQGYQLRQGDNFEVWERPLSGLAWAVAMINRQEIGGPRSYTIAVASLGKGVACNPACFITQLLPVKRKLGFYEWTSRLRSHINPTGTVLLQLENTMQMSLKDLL

The test deals with Alpha-galactosidase A (Homo sapiens) (UniProt P06280). Nature of the test: Counterscreen for Glucocerebrosidase Inhibitors: qHTS Assay for Human alpha-Galactosidase at pH 4.5 (AID 992). Note: 0% is about no effect. Particulars: purified enzyme, fluorogenic substrate; series mostly up to 76.9 µM; activity change, negative = inhibition: at the top concentration. The text has this:
NIH Chemical Genomics Center [NCGC]
NIH Molecular Libraries Screening Centers Network [MLSCN]
PI Name: Zheng, Wei [NIH]
Alpha-galactosidase is a homodimeric glycoprotein that hydrolyzes the terminal alpha-galactosyl moieties from glycolipids and glycoproteins. Deficiency of this enzyme results in Fabry Disease with progressive accumulation of globotriaosylceramide and other glycosphingolipids in vascular endothelial cells that causes renal failure, myocardial infarction and stroke, and premature death in patients. It has reported that the improper folding and trafficking of alpha-galactosidase resulted from the genetic mutations may account for a significant numbers of Fabry patients. […] We optimized this alpha-galactosidase assay in 1536-well plate format for identifying the novel small molecule inhibitors with the structures other than the sugar analogs in order to develop the new pharmacological chaperones.
NCGC Assay Protocol Summary:
This is a fluorogenic enzyme assay with 4-Methylumbelliferyl alpha-D-galactopyranoside as the substrate and human […] as the enzyme preparation. Upon the hydrolysis of this fluorogenic substrate, the resulting product, […]. 4-Methyllumbelliferone, can be excited at 365 nm and emits at 440 nm which can be detected by a standard fluorescence plate reader. Data were normalized to the controls for basal activity (without enzyme) and 100% activity (with enzyme). In the AC50 values were determined from concentration-response data modeled with the standard Hill equation.
Assay buffer: 50 mM citric acid, 0.005% Tween-20, pH 4.5. (pH 4.5 is an optimal condition for this enzyme assay)
1536-well assay protocol for the human alpha-galactosidase:
(1) Add 2 ul/well of enzyme (2 nM final)
(2) Add 23 nL compounds in DMSO solution. The final titration was 0.7 nM to 77 uM.
(3) Add 1 ul of substrate (80 uM final)
(4) Incubate at room temperature for 20 min.
(5) Add 2 ul stop solution (1M NaOH and 1M Glycine mixture, pH 10)
(6) Detect the assay plate in a ViewLux plate reader (PerkinElmer) with Ex=365 nm and Em=440nm.
Keywords: Alpha-galactosidase, Fabry Disease, pharmacological chaperone, chaperone therapy, high throughput screening, alpha-galactosidase inhibitor, MLSMR, MLSCN, NIH Roadmap, qHTS and NCGC
For the molecule `Cc1cccc(C)c1NC(=O)C[N+](C)(C)C`, the “activity change, negative = inhibition” value is 2.66% (inactive).
As for `CN1CCN(CCC=C2c3ccccc3Sc3ccc(S(=O)(=O)N(C)C)cc32)CC1`, the “activity change, negative = inhibition” value was 1.58% (inactive).
In the case of `COc1ccc2c(c1)c(CC(=O)N1CCOCC1)c(C)n2C(=O)c1ccc(Cl)cc1`, the “activity change, negative = inhibition” value is -1.19% (inactive).
On to `O=C(O)[C@H]1CN(CCCP(=O)(O)O)CCN1`, for which the “activity change, negative = inhibition” value is -1.78% (inactive).
Still for that read-out and setting: to `CC(=O)N[C@@H](C(=O)O)C(C)(C)SN=O` belongs 0.503% (inactive).
In the case of `COc1[nH]c2ccc(F)cc2c1C(=O)OCC1CCN(CCNS(C)(=O)=O)CC1`, the “activity change, negative = inhibition” value is -0.503% (inactive).
The same measure, in the same setting: to `C[C@@H]1C[C@@H]2[C@H]3CCC4=CC(=O)C=C[C@]4(C)[C@]3(F)[C@@H](O)C[C@@]2(C)[C@@]1(O)C(=O)CO` belongs 4.41% (inactive).
On the same count and under the same terms, to `CCn1ccnc1C[C@@H]1COc2ccccc2O1` belongs -2.73% (inactive); to `C[C@@H]1CNCCN1S(=O)(=O)c1cccc2cnccc12`, 1.12% (inactive).
On the same count and under the same terms, to `CCOC(=O)C1=C(C)NC(C)=C(C(=O)OC)[C@H]1c1cccc([N+](=O)[O-])c1` belongs -3.05% (inactive); to `CNCC[C@H](Oc1ccccc1OC)c1ccccc1`, 3.6% (inactive).
In the case of `COCCOC(=O)C1=C(C)NC(C)=C(C(=O)OC(C)C)[C@@H]1c1cccc([N+](=O)[O-])c1`, the “activity change, negative = inhibition” value is -7.42% (inactive).
Consider `C[C@@](N)(C(=O)O)c1ccc(C(=O)O)cc1`, for which the “activity change, negative = inhibition” value is 5.27% (inactive).
On the same count and under the same terms, to `NC(N)=NN=Cc1c(Cl)cccc1Cl` belongs 0.0425% (inactive); to `NCCCCCCNS(=O)(=O)c1cccc2c(Cl)cccc12`, -3.46% (inactive); to `NS(=O)(=O)c1cc2c(cc1Cl)N[C@@H]([C@@H]1C[C@@H]3C=C[C@H]1C3)NS2(=O)=O`, -2.77% (inactive).
Same read-out and setting: to `COc1cc2c(cc1C(F)(F)F)N(C(=O)Nc1cc(F)cc(-c3cccnc3)c1)CC2` belongs -0.574% (inactive).
As to `CC(C)(C)NC[C@H](O)c1ccc(O)c(CO)c1`, the result was inactive.
As for `COc1cccc(OC)c1OCCNC[C@@H]1COc2ccccc2O1`, the “activity change, negative = inhibition” value was -3.12% (inactive).
In the case of `CN(C)CCCCSC(=N)N`, the “activity change, negative = inhibition” value is -1.03% (inactive).
Still for that read-out and setting: to `Cc1cccc(/C=C\c2ccccc2)n1` belongs -0.508% (inactive); to `NC[C@](O)(CS(=O)(=O)O)c1ccc(Cl)cc1`, 0.759% (inactive).
On the same count and under the same terms, to `CN1CCN2c3ccccc3Cc3ccccc3[C@@H]2C1` belongs -1.01% (inactive); to `COC(=O)c1c(-c2cc(OC)c(OC)c(OC)c2)c2ccnc(OCc3ncccn3)c2c(=O)n1Cc1ccnc(C)c1`, -2.33% (inactive); to `CC(N)=NCc1cccc(CN)c1`, 0.422% (inactive).
On the same count and under the same terms, under `N[C@@H]1CCN(O)C1=O` stands -1.74% (inactive); under `NCCNS(=O)(=O)c1cccc2cnccc12`, -2.12% (inactive); under `CC(C)(C)NC[C@H](O)COc1cccc2[nH]c(=O)[nH]c12`, -0.267% (inactive).
On to `C[C@H](N=C(NC#N)Nc1ccncc1)C(C)(C)C`, for which the “activity change, negative = inhibition” value is -0.809% (inactive).
On the same count and under the same terms, under `C[C@]12CC3CC(N)(C1)C[C@@](C)(C3)C2` stands -0.781% (inactive).
Still for that read-out and setting: to `C[C@@H]([C@H](O)c1ccc(O)cc1)N1CCC(Cc2ccccc2)CC1` belongs -2.64% (inactive).
As for `O=C1CC[C@H](N2C(=O)c3ccccc3C2=O)C(=O)N1`, the “activity change, negative = inhibition” value was 3.72% (inactive).
On the same count and under the same terms, to `CC(C)NC[C@H](O)c1ccc(NS(C)(=O)=O)cc1` belongs -0.812% (inactive); to `C=CCN1CCc2cc(O)c(O)cc2[C@H](c2ccccc2)C1`, -2.75% (inactive); to `Cc1cccc([C@@H]2CN(C)CCc3c2cc(O)c(O)c3Cl)c1`, -0.671% (inactive).
Still for that read-out and setting: to `Fc1ccc(C(c2ccc(F)cc2)N2CCN(C/C=C\c3ccccc3)CC2)cc1` belongs -7.5% (inactive); to `O=C(OCCN1CCCCC1)c1c[nH]c2ccccc12`, -2.26% (inactive); to `CC(N)=NCCCC[C@H](N)C(=O)O`, -0.999% (inactive).
Still for that read-out and setting: to `S=C(S)O[C@@H]1C[C@@H]2C[C@H]1[C@@H]1CCC[C@H]21` belongs 0.453% (inactive); to `N#CC(=C(/N)Sc1ccccc1N)/C(C#N)=C(/N)Sc1ccccc1N`, -2.24% (inactive).

These data come from PubChem BioAssay (NCATS).
